PP1 counter = PP1-alpha (human) inhibition in PP5 counter-screen. inhibition, % at 6.7 µM. AID 2235. hit rate 0.9% among 320,000. P62136. purified PP1alpha, OMFP fluorescence;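 active = inhibition above the mean inhibition of all tested compounds plus 3 SD, computed separately for each screening campaign, cut at about 15% in these data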
PP5 primary = inhibitors of human protein phosphatase 5 (PP5) | AID 1987 | inhibition, % at 6.7 µM | purified PP5c, OMFP substrate fluorescence | hit rate 0.18% among 320,000;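 active = inhibition above the campaign's mean inhibition across all tested compounds plus 3 SD, cut at about 9.5% in these data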;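 also: 0% = DMSO only and 100% = 100 µM cantharidin control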
pPAFAH inh = inhibitors of human plasma PAF acetylhydrolase (pPAFAH) | recombinant pPAFAH, FP-rhodamine probe fluorescence polarization | inhibition, % at 3.39 µM | hit rate 1.5% among 330,000;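 active = inhibition above the mean inhibition across the screen plus 3 SD, cut at about 25% in these data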;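 also: inhibitors block binding of the rhodamine activity-based probe so polarization drops; 0% = enzyme with DMSO and 100% = wells lacking pPAFAH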
Target sequence (Q13093 whole entry, looked up): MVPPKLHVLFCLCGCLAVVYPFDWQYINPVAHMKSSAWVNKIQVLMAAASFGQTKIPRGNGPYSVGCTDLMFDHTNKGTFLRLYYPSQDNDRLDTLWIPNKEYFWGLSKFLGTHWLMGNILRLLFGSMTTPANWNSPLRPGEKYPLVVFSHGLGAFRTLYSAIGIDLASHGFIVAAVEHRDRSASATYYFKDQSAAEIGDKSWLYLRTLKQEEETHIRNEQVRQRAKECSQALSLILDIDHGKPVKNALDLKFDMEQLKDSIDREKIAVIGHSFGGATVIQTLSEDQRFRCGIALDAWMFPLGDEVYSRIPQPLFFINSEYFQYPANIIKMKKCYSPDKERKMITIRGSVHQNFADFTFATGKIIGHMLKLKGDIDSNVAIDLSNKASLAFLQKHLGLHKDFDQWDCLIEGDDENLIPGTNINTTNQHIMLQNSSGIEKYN
PAFAH1B2 inh = blocks human PAF acetylhydrolase 1b catalytic subunit 2; recombinant PAFAH1B2, FP-rhodamine activity probe, fluorescence polarization; inhibition, % at 3.39 µM; hit rate 1.2% among 340,000;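 active = inhibition above the mean of all tested compounds plus 3 SD, cut at about 24% in these data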;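 also: 0% = enzyme with DMSO and 100% = wells lacking PAFAH1B2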
Target sequence (P68402 whole entry, looked up): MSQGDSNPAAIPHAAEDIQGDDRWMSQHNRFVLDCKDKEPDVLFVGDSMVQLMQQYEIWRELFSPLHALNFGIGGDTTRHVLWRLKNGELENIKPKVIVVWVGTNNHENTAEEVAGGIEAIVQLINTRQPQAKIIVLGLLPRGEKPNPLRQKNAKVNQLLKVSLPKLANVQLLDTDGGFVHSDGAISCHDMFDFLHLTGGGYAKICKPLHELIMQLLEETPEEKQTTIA
PAFAH2 FP inh = inhibitors of human PAFAH2. Q99487. recombinant PAFAH2, FP-rhodamine activity probe, fluorescence polarization. inhibition, % at 3.39 µM. hit rate 0.99% among 340,000;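 active = inhibition above the mean over all tested compounds plus 3 SD, cut at about 30% in these data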;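 also: inhibitors block probe labeling of enzyme so polarization drops; 0% = enzyme with DMSO and 100% = wells lacking PAFAH2 protein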
PAFAH1B3 FP inh = inhibitors of human PAFAH1B3; Q15102; recombinant PAFAH1B3, FP-rhodamine probe, fluorescence polarization; inhibition, % at 3.39 µM; hit rate 0.28% among 340,000; AID 492972;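 active = inhibition above the screen-wide average of all tested compounds plus 3 SD, cut at about 25% in these data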;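 also: 0% = enzyme with DMSO only and 100% = wells lacking PAFAH1B3 protein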
The depositor's hits bear a star; · = no result shown; ! = a repeat was not active. Hits are enriched below; roughly 3.4% of the tested compounds scored in any of these assays.

SMILES	PP1 counter	PP5 primary	pPAFAH inh	PAFAH1B2 inh	PAFAH2 FP inh	PAFAH1B3 FP inh
Cc1ccc(S(=O)(=O)N(C)C)cc1NC(=O)COC(=O)CNC(=O)c1cccs1	0.7	2.8	-6.4	0.2	-6.0	5.4
O=C(OCC(=O)N1CCc2ccccc21)c1cc(S(=O)(=O)N2CCOCC2)ccc1F	·	·	·	1.2	-2.1	-2.3
Cc1cccc2c1N(CCCOc1ccccc1)C(=O)C2=O	17.3*	2.1	6.8	-1.1	6.7	-0.9
Cc1ccc(-c2cc(C(=O)O)c3cc(Br)ccc3n2)o1	2.2	-1.4	27.6*	23.4	12.2	9.7
CN(Cc1nc(-c2ccccc2)no1)C1CCOCC1	-3.9	0.0	4.3	1.9	-0.3	3.2
CN(C)c1ccc(Cc2cc3c(O)ccc(O)c3cc(Cc3ccc(N(C)C)cc3)c2=O)cc1	·	·	·	18.4	39.0*	34.0*
CCCCNc1c(-c2ccc(OC)c(SC3CCCCC3)c2)nc2ccc(C)cn12	·	·	10.3	1.0	8.4	-3.6
N#Cc1c(SCC(N)=O)nsc1SCc1ccc(Cl)cc1	1.9	2.5	1.7	29.7*	-2.6	6.5
Cc1ccc(C)n1-c1ccc(C(=O)/C=C/N(C)C)cc1	16.0*	3.2	13.8	2.3	1.6	0.3
CC(C)C(C(=O)NCC1CCCO1)N(Cc1ccco1)C(=O)CNS(=O)(=O)c1ccc(F)cc1 (configuration not stated)	-4.8	-0.9	34.5*	1.7	21.5	6.5
Cc1[nH]n(-c2ccccc2)c(=O)c1C(c1ccccc1[N+](=O)[O-])C(C#N)C#N (configuration not stated)	0.3	0.8	12.2	2.5	12.6	6.4
COc1ccc(CNS(=O)(=O)CCNC(=O)c2ccc(OC)cc2)cc1	-2.4	1.7	-0.3	0.0	2.2	0.3
Oc1c(Cl)cc(Cl)cc1C=Nc1cc(C(F)(F)F)ccc1N1CCc2ccccc2C1	0.8	3.4	27.8*	4.3	5.6	4.7
CCOC(=O)c1oc2ccccc2c1CSc1nnnn1-c1ccccc1	1.6	0.0	26.1*	6.6	1.8	15.2
C=CCn1c(SCc2ccc(Cl)cc2)nc2c1c(=O)[nH]c(=O)n2C	0.9	1.9	2.1	25.2*	6.3	8.5
O=C(CSc1nc2ccccc2c(=O)[nH]1)c1ccc(O)c(O)c1	1.1	0.7	33.4*	10.0	49.3*	17.6
COc1ccc(NS(=O)(=O)c2cccc(C(=O)NCC(c3cccs3)N3CCOCC3)c2)cc1 (configuration not stated)	·	·	24.2	5.4	5.5	9.1
CC[C@]1(C(=O)OC)[C@H]2C(=O)N(C)C(=O)[C@H]2[C@H]2CN(C)C(=NC3CCCCC3)N21	·	·	0.9	5.8	-1.0	9.9
O=C1/C(=C/c2cccnc2)SC(=S)N1NS(=O)(=O)c1ccccc1	-2.1	-0.1	3.3	4.8	-0.4	19.7
Cc1ccc(CN2CCSCC2)cc1	-1.2	5.2	-5.7	0.2	-0.3	-3.3
O=C(O)c1cccc(S(=O)(=O)Nc2cc(Cl)ccc2Cl)c1	0.0	0.0	6.3	24.2*	1.1	8.3
CN(CC(=O)Nc1ccc(Cl)cc1)CC(=O)Nc1ccc(C(N)=O)cc1	-1.3	-0.2	0.2	7.9	8.0	3.8
NC(=O)C1CCN(c2nc(-c3cccc(Cl)c3)cs2)CC1	·	·	32.8*	-0.7	-8.1	9.8
CCOC(=O)C1(NC(=O)C2(N3C(=O)c4ccccc4C3=O)CCCC2)CCCC1	·	·	·	3.1	-5.0	2.0
CCCCNc1ccc(C(CC(N)=O)NC(=O)Cc2ccc(Br)cc2)cc1[N+](=O)[O-] (configuration not stated)	6.0	1.1	4.8	3.5	-2.4	9.3
SMILES	PP1 counter	PP5 primary	pPAFAH inh	PAFAH1B2 inh	PAFAH2 FP inh	PAFAH1B3 FP inh
COc1cccc(C=O)c1OCCN1C(=O)c2ccccc2C1=O	·	·	·	-0.7	-0.1	6.8
COc1ccc(Cc2nnc(Nc3ccc(Cl)cc3)[nH]c2=O)cc1	17.5*	1.4	0.5	2.5	-6.6	-4.9
CN1CCc2cccc3c2[C@H]1Cc1ccc(O)c(O)c1-3	1.5	1.2	25.4*!	-0.1	8.4	6.8
COc1ccc(CNC(=O)c2oc3ccc(S(=O)(=O)N4CCOCC4)cc3c2C)cc1	-2.6	2.2	4.6	3.9	-7.0	6.5
Cc1cccc(OCC(=O)Nc2ccc(N3CCCC3)cc2)c1C	11.3	-2.0	30.1*	4.7	11.4	6.2
Cc1ccc(C(=O)OCC(=O)NC(C)C2CC3CCC2C3)cc1N (configuration not stated)	·	·	30.4*	7.4	83.8*	7.3
Cc1ccc(C(=O)NCCn2c(N)c(C#N)c3nc4ccccc4nc32)cc1	-2.7	1.6	0.1	5.5	5.8	-2.8
O=S(=O)([N-]c1nc2ccccc2nc1-n1cc[n+](Cc2ccccc2)c1)c1ccccc1	-3.6	-2.8	8.1	0.7	14.0	4.1
Nc1cc(C(=O)N2CCN(c3ccc([N+](=O)[O-])cc3)CC2)ccc1N1CC2CC(C1)c1cccc(=O)n1C2 (configuration not stated)	-5.7	-2.4	5.9	-2.2	0.9	7.0
CC1(C)Nc2ccc(O)cc2-c2c1ssc2=S	2.1	2.5	26.2*	2.9	9.5	7.3
COc1ccccc1N1CCN(C2CCCCC2NS(=O)(=O)c2ccccc2)CC1 (configuration not stated)	-1.9	1.8	0.6	3.6	-2.0	9.2
COc1ccc(C2=NN(C(=O)CCC(=O)O)C(c3ccc([N+](=O)[O-])cc3)C2)cc1 (configuration not stated)	·	·	·	3.2	3.7	6.1
COC(=O)Cc1cc(=O)[nH]c(Nc2nc3ccccc3o2)n1	-1.8	-2.0	27.5*	2.6	19.5	11.4
C/C(=N\OC(=O)c1ccc(OC(C)C)cc1)c1ccc(C)c(C)c1	1.2	2.7	27.6*	-0.3	23.4	3.7
CC1(C)SC2C(C(=O)O)N=C(Cc3ccccc3)N2C1C(=O)O (configuration not stated)	·	·	·	11.3	5.3	10.6
COc1ccccc1CCC(=O)NNC(=O)c1ccccc1	-2.1	1.5	-2.6	-0.5	-3.6	-4.9
Cc1cccc(C2=NN(c3ccc(Br)cc3)[C@@H](C(=O)N3CCOC3=O)[C@@H]2c2ccccc2)c1	·	·	28.8*	1.7	6.7	11.0
C/C(=N\Nc1ccc(C(=O)O)cc1)c1ccc(S(=O)(=O)NCc2ccco2)cc1	-2.7	-1.1	9.8	1.9	-0.5	5.2
CCOC(=O)N1C2c3ccccc3C(c3ccccc32)N1C(=O)OCC	·	·	·	4.5	4.9	5.0
Cc1ccc(NC(=O)c2cc(S(=O)(=O)N(C)C)ccc2N2CCCC2)cc1F	2.8	0.9	9.6	-3.5	0.5	5.1
CN1C(=O)/C(=C/c2cccc(Cl)c2)Sc2ccc(C(=O)N3CCOCC3)cc21	0.3	3.3	28.0*	5.8	3.1	-4.0
